This is an account of results in PubChem BioAssay (EPA / NIEHS).

Several values for one entry are separate records, joined by “and”; a condition that tells them apart may be missing. Equal values may be shown once. More than one record can exist for a structure, and the calls need not agree. Activity calls are given as the source filed them. Rule for the calls: active = hit-call score of the fitted dose curve at least 0.9, where 1 is the maximum; inactive = score below 0.9.

For orientation: AC50 means the midpoint of the concentration-response curve, whichever way the signal moves.

Assay [1] can be described thus: ATG_E_Box_CIS: Attagene CIS-FACTORIAL HepG2 Assay for human Enhancer Box (E-box) (AID 2282936). Particulars: HepG2 E-box cis-reporter transcription, actives raise or lower the signal. The essentials: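 Endogenous transcription factor activity was sensed in human HepG2 liver cells through transfected cis-promoter reporter units. After 24 h of dosing, total RNA was reverse-transcribed and reporter cDNA resolved by capillary electrophoresis.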

Assay [2] in a line: ATG_M_61_CIS: Attagene CIS-FACTORIAL HepG2 Assay for M61 Transcription Factor (Internal Marker) (AID 2282937). Particulars: HepG2 Attagene CIS-FACTORIAL M61 internal marker reporter; actives raise or lower the signal. In outline: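 Background-control endpoint: HepG2 cells with cis-regulated reporter constructs, 24 h exposure, reporter mRNA detected via fluorescent primer extension and capillary electrophoresis; values from bidirectional fitting with DMSO baseline.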

A short description of assay [3]: ATG_EGR_CIS: Attagene CIS-FACTORIAL HepG2 Assay for human Early Growth Response 1 (EGR1) (AID 2282938). Particulars: HepG2 Attagene CIS-FACTORIAL EGR reporter mRNA; actives raise or lower the signal. In outline: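 Endpoint derived by bidirectional fitting versus DMSO vehicle. Method: cis-promoter reporter units transfected into HepG2, 24 h dosing, RNA isolation, RT-PCR with 6-FAM primer extension and HpaI digestion, then capillary electrophoresis fluorescence detection.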

The nature of assay [4]: ATG_M_19_CIS: Attagene CIS-FACTORIAL HepG2 Assay for M19 Transcription Factor (Internal Marker) (AID 2282939). Particulars: HepG2 Attagene CIS-FACTORIAL M19 internal marker reporter; actives raise or lower the signal. In outline:
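Internal marker readout, fitted in both directions against DMSO, from HepG2 cells carrying transfected cis-element reporter constructs; RT-PCR and capillary electrophoresis of reporter mRNA after 24 h exposure.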

Assay [5] in a line: ATG_Ets_CIS: Attagene CIS-FACTORIAL HepG2 Assay for human Erythroblast Transformation Specific (ETS) (AID 2282941). As to conditions: HepG2 ETS cis-reporter transcription; AC50: actives raise or lower the signal unless noted; outcome: actives raise or lower the signal unless noted. In outline:
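RT-PCR/capillary electrophoresis fluorescence read-out of reporter mRNA; HepG2 transient multi-reporter transfection; 24 h compound exposure; gain or loss of signal fitted bidirectionally relative to DMSO.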

The target in assay [6] is Hepatocyte nuclear factor 3-beta (Homo sapiens) (UniProt Q9Y261). Briefly: ATG_FoxA2_CIS: Attagene CIS-FACTORIAL HepG2 Assay for human Forkhead box A2 (FOXA2) (AID 2282942). As to conditions: HepG2 cis-reporter transcription factor activity, 24 h; actives raise or lower the signal. The essentials: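 Measured: reporter mRNA induction or loss in HepG2 transiently carrying multiple cis-regulated reporter units, 24 h after dosing. Quantified by RT-PCR plus capillary electrophoresis, normalised to DMSO.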

Assay [7] can be described thus: ATG_FoxO_CIS: Attagene CIS-FACTORIAL HepG2 Assay for human Forkhead box O (FoxO) (AID 2282943). Particulars: HepG2 Attagene cis-reporter, FoxO element, mRNA; actives raise or lower the signal. The essentials: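 Values reflect reporter mRNA induction or loss in HepG2 cells 24 h post-dosing, fitted bidirectionally with DMSO as negative control and baseline. Detection used RT-PCR and fluorescence capillary electrophoresis.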

A short description of assay [8]: ATG_GATA_CIS: Attagene CIS-FACTORIAL HepG2 Assay for human GATA Binding Protein (AID 2282944). As to conditions: HepG2 GATA cis-element reporter, Attagene multiplex mRNA; actives raise or lower the signal. In outline:
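Reporter transcripts from a GATA cis-regulated unit, among multiplexed reporters in transfected HepG2 cells, were measured by RT-PCR with capillary electrophoresis after 24 h dosing. Induction or loss scored relative to DMSO.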

A short description of assay [9]: ATG_GLI_CIS: Attagene CIS-FACTORIAL HepG2 Assay for human Zinc Finger Protein GLI1 (AID 2282945). Particulars: HepG2, Attagene cis-factorial reporter mRNA, GLI element; actives raise or lower the signal. In outline:
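HepG2 cells transiently transfected with cis-promoter multiplexed reporter units report endogenous transcription factor activity. After 24 h chemical exposure, reporter mRNA was quantified by RT-PCR, 6-FAM labelling, HpaI digestion and capillary electrophoresis, with bidirectional fitting against DMSO.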

For assay [10], the target named is Bile acid receptor (Homo sapiens) (UniProt Q96RI1). As to the kind of experiment: ATG_IR1_CIS: Attagene CIS-FACTORIAL HepG2 Assay for human Nuclear Receptor Subfamily 1 Group H Member 4 (NR1H4), IR1 submotif (AID 2282946). As to conditions: IR1 reporter transcription, actives raise or lower the signal. In outline:
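Readout: reporter transcript levels by RT-PCR with fluorescent capillary electrophoresis, from HepG2 cells transiently transfected with multiplexed cis-regulated reporters and dosed 24 h. Gain- or loss-of-signal fitted versus DMSO negative control.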

Assay [11] is described as follows: ATG_GRE_CIS: Attagene CIS-FACTORIAL HepG2 Assay for human Glucocorticoid Response Elements (GRE) (AID 2282947). Particulars: HepG2 GRE cis-reporter, Attagene multiplex mRNA; AC50: actives raise or lower the signal unless noted; outcome: actives raise or lower the signal unless noted. In outline: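 Cells (HepG2) bearing transfected cis-promoter reporter transcription units were treated with chemical for 24 hours. Reporter mRNA was measured via RT-PCR with capillary electrophoresis, and activity was fitted in both directions relative to DMSO.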

Assay [12] can be described thus: ATG_ISRE_CIS: Attagene CIS-FACTORIAL HepG2 Assay for human Interferon Regulatory Factor 1 (IRF1) binding to an Interferon-Stimulated Response Element (ISRE) (AID 2282948). As to conditions: HepG2 ISRE cis-reporter (Attagene), mRNA transcription readout; actives raise or lower the signal. In outline: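 Read-out: fluorescent RT-PCR products resolved by capillary electrophoresis, reporting endogenous transcription factor activity via ISRE-driven reporter mRNA in transfected HepG2 cells dosed for 24 h; gain or loss fitted relative to DMSO.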

Assay [13] is described as follows: ATG_M_32_CIS: Attagene CIS-FACTORIAL HepG2 Assay for M32 Transcription Factor (Internal Marker) (AID 2282949).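 Note: background control marker of the multiplexed CIS panel rather than a real target.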 As to conditions: HepG2 Attagene cis-factorial M32 reporter, mRNA; actives raise or lower the signal. In outline: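 HepG2 transfectants (cis-regulated reporter transcription units) dosed 24 h. Reporter mRNA by RT-PCR plus CE, analysed as gain or loss relative to DMSO.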

Assay [14] in a line: ATG_M_06_CIS: Attagene CIS-FACTORIAL HepG2 Assay for M06 Transcription Factor (Internal Marker) (AID 2282950). Particulars: HepG2 Attagene CIS-FACTORIAL M06 internal marker reporter; actives raise or lower the signal. In outline:
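Serves as a background control readout. Transfected HepG2 exposed to compounds for 24 h, then reporter transcripts quantified by fluorescent RT-PCR and capillary electrophoresis. Both directions fitted against DMSO baseline.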

Assay [15] deals with Hypoxia-inducible factor 1-alpha (Homo sapiens) (UniProt Q16665). Briefly: ATG_HIF1a_CIS: Attagene CIS-FACTORIAL HepG2 Assay for human Hypoxia Inducible Factor 1 (HIF1A) (AID 2282951). Particulars: HepG2 Attagene cis-factorial HIF1a reporter transcription; actives raise or lower the signal. In outline: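 Dosed 24 h, transfected HepG2 cells yielded total RNA whose reporter transcripts were RT-PCR-amplified and sized by capillary electrophoresis using fluorescent labelling; DMSO defined baseline, with gain and loss of signal both fitted.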

Assay [16] deals with Hepatocyte nuclear factor 6 (Homo sapiens) (UniProt Q9UBC0). As to the kind of experiment: ATG_HNF6_CIS: Attagene CIS-FACTORIAL HepG2 Assay for human Hepatocyte Nuclear Factor 6 (HNF6) (AID 2282952). Particulars: HepG2 Attagene cis-factorial HNF6 reporter transcription; actives raise or lower the signal. In outline:
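Using cis-element reporters in HepG2 liver cells, the assay tracks endogenous factor-driven transcription 24 h post-dosing. Signal comes from 6-FAM-labelled, HpaI-digested RT-PCR fragments, with gain or loss scored against DMSO.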

Assay [17] has as its target Heat shock factor protein 1 (Homo sapiens) (UniProt Q00613). Briefly: ATG_HSE_CIS: Attagene CIS-FACTORIAL HepG2 Assay for human Heat Shock Transcription Factor 1 (HSE) (AID 2282953). As to conditions: HepG2 HSE cis-reporter, Attagene RNA transcription; actives raise or lower the signal. The essentials:
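Endogenous transcription factor activity in transiently transfected HepG2, read as reporter mRNA by RT-PCR with fluorescent capillary electrophoresis after 24 h. Gain or loss of signal fitted versus DMSO baseline.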

The nature of assay [18]: ATG_MRE_CIS: Attagene CIS-FACTORIAL HepG2 Assay for human Metal Responsive Element (MRE) (AID 2282954). Particulars: HepG2 MRE cis-reporter transcription, Attagene multiplex; actives raise or lower the signal. The essentials: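 Cells were transfected with cis-promoter reporter transcription units, then dosed for 24 h. RNA was reverse-transcribed, amplified, fluorescently labelled and resolved by capillary electrophoresis, and activity was fitted in both directions relative to DMSO.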

Assay [19] in a line: ATG_PBREM_CIS: Attagene CIS-FACTORIAL HepG2 Assay for human Phenobarbital-responsive Enhancer Module (PBREM) (AID 2282955). Particulars: HepG2 PBREM cis-reporter, Attagene multiplexed transcription; actives raise or lower the signal. In outline:
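Transfected liver-derived HepG2 cells exposed 24 h; PBREM reporter transcript quantified via RT-PCR and capillary electrophoresis, with activity in either direction referenced to DMSO.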

The nature of assay [20]: ATG_ERE_CIS: Attagene CIS-FACTORIAL HepG2 Assay for Estrogen Response Element (ERE) (AID 2282940). Particulars: HepG2 ERE cis-reporter, Attagene RNA transcript; actives raise or lower the signal. In outline: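 After 24 h compound treatment, RNA from transfected HepG2 cells was reverse-transcribed, reporter cDNA PCR-amplified, FAM-labelled, HpaI-cut and resolved by capillary electrophoresis. ERE-driven cis reporter transcripts reflect endogenous factors; gain or loss scored against DMSO.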

Sequence of Hypoxia-inducible factor 1-alpha (Homo sapiens) (Q16665 whole entry, looked up): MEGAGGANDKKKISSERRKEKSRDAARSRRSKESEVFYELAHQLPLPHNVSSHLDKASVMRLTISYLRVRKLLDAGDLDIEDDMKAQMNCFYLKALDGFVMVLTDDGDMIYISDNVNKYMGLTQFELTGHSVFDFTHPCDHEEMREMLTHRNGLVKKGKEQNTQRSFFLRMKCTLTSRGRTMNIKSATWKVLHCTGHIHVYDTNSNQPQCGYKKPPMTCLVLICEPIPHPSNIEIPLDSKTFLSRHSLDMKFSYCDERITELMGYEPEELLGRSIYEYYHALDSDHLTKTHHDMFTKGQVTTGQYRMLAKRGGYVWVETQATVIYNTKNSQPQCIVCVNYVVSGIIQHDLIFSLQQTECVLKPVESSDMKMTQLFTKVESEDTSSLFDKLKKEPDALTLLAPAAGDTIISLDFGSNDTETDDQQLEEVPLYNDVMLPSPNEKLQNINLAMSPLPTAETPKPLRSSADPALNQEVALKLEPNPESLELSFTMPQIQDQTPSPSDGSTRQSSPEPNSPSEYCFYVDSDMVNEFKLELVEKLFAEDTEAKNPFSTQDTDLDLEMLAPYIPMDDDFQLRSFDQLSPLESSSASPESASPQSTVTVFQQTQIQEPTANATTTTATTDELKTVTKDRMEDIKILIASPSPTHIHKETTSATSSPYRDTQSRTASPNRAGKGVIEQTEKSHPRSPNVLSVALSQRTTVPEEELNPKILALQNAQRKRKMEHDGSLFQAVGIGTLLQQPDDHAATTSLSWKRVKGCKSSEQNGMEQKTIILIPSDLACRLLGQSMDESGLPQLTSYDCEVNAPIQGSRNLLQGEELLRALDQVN
Sequence of Bile acid receptor (Homo sapiens) (Q96RI1 whole entry, looked up): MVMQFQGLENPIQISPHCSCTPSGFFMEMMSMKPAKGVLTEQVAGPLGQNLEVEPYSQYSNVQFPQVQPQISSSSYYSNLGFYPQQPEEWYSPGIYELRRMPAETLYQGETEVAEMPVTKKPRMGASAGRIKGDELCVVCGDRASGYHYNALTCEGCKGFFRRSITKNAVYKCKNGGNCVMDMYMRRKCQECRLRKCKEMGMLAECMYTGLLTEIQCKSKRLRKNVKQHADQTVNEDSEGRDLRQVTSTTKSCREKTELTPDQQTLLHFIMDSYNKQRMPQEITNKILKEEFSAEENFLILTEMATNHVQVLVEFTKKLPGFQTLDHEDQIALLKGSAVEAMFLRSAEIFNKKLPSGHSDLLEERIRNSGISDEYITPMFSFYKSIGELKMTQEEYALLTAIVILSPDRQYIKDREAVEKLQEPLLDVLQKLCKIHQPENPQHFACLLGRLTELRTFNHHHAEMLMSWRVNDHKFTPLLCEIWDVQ
Sequence of Hepatocyte nuclear factor 6 (Homo sapiens) (Q9UBC0 whole entry, looked up, the tested form may be a part): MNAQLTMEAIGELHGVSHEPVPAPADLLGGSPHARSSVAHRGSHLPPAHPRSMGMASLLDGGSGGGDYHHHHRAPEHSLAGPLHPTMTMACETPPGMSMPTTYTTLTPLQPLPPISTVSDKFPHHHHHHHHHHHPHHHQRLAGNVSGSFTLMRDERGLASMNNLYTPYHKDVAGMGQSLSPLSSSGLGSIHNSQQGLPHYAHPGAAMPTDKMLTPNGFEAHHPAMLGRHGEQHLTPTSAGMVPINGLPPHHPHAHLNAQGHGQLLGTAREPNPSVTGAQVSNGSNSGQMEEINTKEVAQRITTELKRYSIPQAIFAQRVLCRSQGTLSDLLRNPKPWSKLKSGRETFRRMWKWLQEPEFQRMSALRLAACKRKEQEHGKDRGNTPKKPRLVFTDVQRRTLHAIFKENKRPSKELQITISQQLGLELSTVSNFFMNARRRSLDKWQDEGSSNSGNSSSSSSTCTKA
Sequence of Heat shock factor protein 1 (Homo sapiens) (Q00613 whole entry, looked up): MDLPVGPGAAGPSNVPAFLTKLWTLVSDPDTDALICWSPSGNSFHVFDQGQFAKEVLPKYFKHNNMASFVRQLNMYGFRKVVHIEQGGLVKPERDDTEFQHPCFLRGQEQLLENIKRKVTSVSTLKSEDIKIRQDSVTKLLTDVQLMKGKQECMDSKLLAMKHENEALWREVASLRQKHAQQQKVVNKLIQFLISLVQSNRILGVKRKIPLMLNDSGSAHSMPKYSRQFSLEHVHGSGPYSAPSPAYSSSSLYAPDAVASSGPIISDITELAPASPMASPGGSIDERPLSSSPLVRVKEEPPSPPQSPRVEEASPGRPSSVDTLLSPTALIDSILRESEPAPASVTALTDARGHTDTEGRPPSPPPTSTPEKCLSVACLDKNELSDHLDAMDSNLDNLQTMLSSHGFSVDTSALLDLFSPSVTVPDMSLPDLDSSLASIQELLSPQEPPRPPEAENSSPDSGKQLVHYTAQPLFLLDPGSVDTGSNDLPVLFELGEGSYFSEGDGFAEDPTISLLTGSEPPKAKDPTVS
Sequence of Hepatocyte nuclear factor 3-beta (Homo sapiens) (Q9Y261 whole entry, looked up): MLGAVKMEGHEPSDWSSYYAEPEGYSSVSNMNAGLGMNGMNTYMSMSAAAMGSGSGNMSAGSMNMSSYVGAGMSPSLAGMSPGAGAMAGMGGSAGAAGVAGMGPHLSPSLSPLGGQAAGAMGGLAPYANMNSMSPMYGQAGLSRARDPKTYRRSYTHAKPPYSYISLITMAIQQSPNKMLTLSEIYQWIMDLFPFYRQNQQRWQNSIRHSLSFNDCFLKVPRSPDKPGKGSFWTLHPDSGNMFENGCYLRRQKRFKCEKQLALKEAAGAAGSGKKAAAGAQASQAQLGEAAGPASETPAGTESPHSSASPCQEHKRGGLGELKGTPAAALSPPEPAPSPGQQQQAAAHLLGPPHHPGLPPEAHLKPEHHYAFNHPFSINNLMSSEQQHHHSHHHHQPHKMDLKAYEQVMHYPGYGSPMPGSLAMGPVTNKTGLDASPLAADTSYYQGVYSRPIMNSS

With `FC(F)(F)C1(F)C(F)(F)C(F)(F)C(F)(F)C(F)(C(F)(F)F)C1(F)F` (stereo not drawn), the outcome in assay [1], in assay [2], in assay [3], in assay [4], in [5] and in assay [6] was inactive. The result in assay [7], in assay [8], in assay [9], in assay [10], in assay [11] and in assay [12] was inactive. In addition, the call in [13], in assay [14], in assay [15], in assay [16], in assay [17] and in assay [18] was inactive. Moreover, the result in assay [19] was inactive.

`CN(C)c1ccc(C(=C2C=CC(=[N+](C)C)C=C2)c2ccccc2)cc1`: the AC50 in [1] was 3.63 µM (active) and 1.85 µM (active); in assay [3] it was 1.46 µM (active) and 1.85 µM (active); in [5] it was 10.1 µM (active); in assay [9], 1.42 µM (active) and 1.85 µM (active); in assay [10] it was 1.28 µM (active); in assay [12] it was 1.34 µM (active) and 1.85 µM (active). Further, the concentration at half-maximal activity (AC50) is 8.34 µM (active) in [16]; 1.46 µM (active) and 1.26 µM (active) in assay [17]. Moreover, the compound was classed as inactive in assay [2], in assay [4], in assay [5], in [7], in assay [8] and in [10]. Also, the result in assay [11], in assay [13], in assay [14], in assay [15], in assay [16] and in assay [19] was inactive.

Regarding `C[C@]12CC[C@@H]3c4ccc(O)cc4CC[C@H]3[C@@H]1CC[C@@H]2OC(=O)CCC1CCCC1`, the AC50 in [1] is 73.3 µM (active); in assay [20], 0.0823 µM (active); in assay [7], 177 µM (active); in assay [9] it was 100 µM (active); in assay [13], 164 µM (active); in [16], 125 µM (active). Besides, the result in assay [2], in assay [3], in [4], in assay [5], in [8] and in [10] was inactive. In addition, the result in assay [11], in [12], in assay [14], in [15], in assay [17] and in assay [18] was inactive. Besides, in assay [19], the outcome was inactive.
